Measurements as given in PubChem BioAssay (NCI).
This is part of a sample that, as a whole, favours compounds with a hit. Of some 83,000 tested, about 20% had one in any assay.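 Note: values are percent growth. 100 is the growth of untreated cells, values between 100 and 0 indicate rising inhibition; between -100 and 0 indicates cell death.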 Active and inactive are the calls of the source. How the source made its calls: active means growth percent below 10; inactive means the rest.

Tested on: NCI/ADR-RES ovarian
Test: NCI-60 one-dose screen, 48 h (100 = growth as untreated, 0 = no growth, -100 = all killed)
Conditions: 10 µM unless noted

Question: `O=C(/C=C/c1cccc(O)c1)c1ccc(O)cc1` was tested. Which growth did it give?
Answer: Its growth is 71.4% (inactive).

Question: `ClC(Cl)c1nc(-c2cccs2)n2nc(-c3ccccc3)cc2n1` was tested. Which growth did it give?
Answer: Its growth is -20.7% (active).

Question: Which growth does the source give for `CC1OC(O[C@@H]2C(O)C(CO)OC(O[C@H]3COC(O[C@H]4CC[C@]5(C)[C@H]6CC[C@]78OC[C@@]9(CC[C@](C)(C=O)C[C@H]97)[C@H](O)C[C@@]8(C)[C@]6(C)CC[C@H]5C4(C)C)[C@@H](OC4OC(CO)[C@@H](O)[C@@H](O)[C@@H]4O)[C@@H]3O)[C@H]2OC2OC[C@@H](O)[C@@H](O)[C@@H]2O)[C@@H](O)[C@@H](O)[C@H]1O` (some centres undefined) here?
Answer: Its growth is 46.1% (inactive).

Question: With `O=C(CCCCCCN1CC(=O)N2[C@@H](c3cc(F)cc(F)c3)c3[nH]c4ccccc4c3C[C@H]2C1=O)NO` as the compound, how does the growth read?
Answer: Its growth is 91.5% (inactive).

Question: Which growth does the source give for `N=c1c2cc(-c3ccccc3)oc2ncn1/N=C/c1ccccc1` here?
Answer: Its growth is 60.3% (inactive).

Question: For `COc1cc(CNC(=O)/C=C/c2ccccc2)ccc1OCC(=O)NO`, which growth is on record?
Answer: Its growth is 96.1% (inactive).

Question: Which growth does the source give for `C=C(C)[C@@H]1CC[C@]2(COS(C)(=O)=O)CC[C@]3(C)[C@H](CC[C@@H]4[C@@]5(C)CCCNC(C)(C)[C@@H]5CC[C@]43C)[C@@H]12` here?
Answer: The growth was 92% (inactive).

Question: `C#CCOc1ccc(C(Nc2cc(Cl)ccc2Cl)c2nnnn2C2CCCCC2)cc1` (centres undefined) was tested. Which growth did it give?
Answer: Its growth is 80.2% (inactive).

Question: Which growth does the source give for `Oc1ccc(CSc2nnc(-c3cnccn3)n2-c2ccccc2)c2cccnc12` here?
Answer: The growth was 10.9% (inactive).

Question: For `O=C(COc1ccc(C2SCC(=O)N2c2ccccc2)cc1)c1ccccc1` (centres undefined), which growth is on record?
Answer: The growth was 96.5% (inactive).

Question: For `c1ccc(-c2c(-c3ccccc3)[n+](Cc3ccc4ccccc4c3)c(-c3ccccc3)n2Cc2ccc3ccccc3c2)cc1`, which growth is on record?
Answer: Its growth is -65.8% (active).

Question: Which growth does the source give for `O=C1[C@H]2Cc3c([nH]c4ccccc34)[C@H](c3ccc(Cl)cc3)N2C(=O)CN1C1CCN(Cc2c(Cl)cccc2Cl)CC1` here?
Answer: The growth was 77.6% (inactive).

Question: For `COc1ccc(/C=C/C(=O)c2nnn(-c3ccc(Br)cc3)c2C)cc1OC`, which growth is on record?
Answer: The growth was 59.3% (inactive).

Question: How did the growth turn out when `CCC(CC)N1C(=O)/C(=c2\sc3n(c2=O)C2C(NN=3)N(CC)C(=O)N2CC)c2ccccc21` (centres undefined) was run?
Answer: The growth was 11% (inactive).

Question: For `COc1ccc(-c2nnc(SCc3ccc(O)c4ncccc34)n2-c2ccccc2)cc1`, which growth is on record?
Answer: The growth was 4.3% (active).

Question: How did the growth turn out when `C=C(C)[C@@H]1CC[C@]2(C(=O)NCCCN(CCC#N)CCC#N)CC[C@]3(C)[C@H](CC[C@@H]4[C@@]5(C)CCC(=O)C(C)(C)[C@@H]5CC[C@]43C)[C@@H]12` was run?
Answer: Its growth is 102% (inactive).

Question: For `O=C(COc1ccc(C2SCC(=O)N2c2ccc(F)cc2)cc1)c1ccccc1` (centres undefined), which growth is on record?
Answer: The growth was 94.2% (inactive).

Question: For `NCCN1CCN(c2nc(-c3ccccc3)nc3nc(-c4ccccc4)oc23)CC1`, which growth is on record?
Answer: The growth was -45.3% (active).

Question: For `Cc1ccc(NC(=O)c2cccc(CN3CCN(C)CC3)c2)cc1Oc1ccc(-c2[nH]nc3ncnc(N)c23)cc1`, which growth is on record?
Answer: Its growth is 101% (inactive).
